Data from PubChem BioAssay (NCATS).
Records with an inconclusive call do not appear. Activity calls are given as the source filed them. Unless noted, the call rests on the fitted dose curve; in most records, active means well fitted inhibition curve with a large enough effect; inconclusive means small, poorly fitted or top-dose-only effect; inactive means flat fitted curve, though single readings scatter.

Assays:
[1] = AP1 Signaling Pathway (AID 357; active means well fitted curve in either direction with a large enough effect, not every such curve was filed as active;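 further: ME-180 reporter cells stimulated with EGF at its EC50 level; on the % scale 0 is the no-effect control and ±100 the full control effect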)
Summary of the method: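 A ratiometric CCF4 readout (405 nm excitation; 460 and 530 nm emission) quantified AP-1-driven beta-lactamase in ME-180 cells after 5 h with compound and EC50 EGF; AC50 values were derived for activators and inhibitors.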

[2] = biological target: Cytochrome P450 1A2 (Homo sapiens) (UniProt P05177); assay: p450-cyp1a2 (AID 410; calls by dose curve; further: potency means the concentration at half of the fitted maximal effect;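 on activity change, negative = inhibition: -100% = full effect of reference inhibitor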)
Cytochrome P450 1A2 (Homo sapiens), sequence (P05177 whole entry, looked up): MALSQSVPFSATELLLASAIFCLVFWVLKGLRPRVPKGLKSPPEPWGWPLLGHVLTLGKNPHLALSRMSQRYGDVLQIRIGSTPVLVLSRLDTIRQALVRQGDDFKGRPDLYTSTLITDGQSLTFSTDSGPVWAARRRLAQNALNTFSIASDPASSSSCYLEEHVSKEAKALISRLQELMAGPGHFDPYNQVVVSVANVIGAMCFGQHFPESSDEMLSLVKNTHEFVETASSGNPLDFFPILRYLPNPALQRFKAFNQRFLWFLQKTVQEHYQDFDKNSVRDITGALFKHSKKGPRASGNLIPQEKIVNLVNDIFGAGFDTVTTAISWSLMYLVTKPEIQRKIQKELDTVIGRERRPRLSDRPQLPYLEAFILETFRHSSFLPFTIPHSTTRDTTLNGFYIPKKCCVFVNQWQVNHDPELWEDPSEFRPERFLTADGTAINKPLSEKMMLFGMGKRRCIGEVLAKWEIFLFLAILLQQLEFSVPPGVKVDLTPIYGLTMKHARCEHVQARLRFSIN
Summary of the method: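 O-Demethylation of luciferin 6' methyl ether by human CYP1A2 is monitored as luciferase luminescence. Substrate sits at Km (100uM); enzyme is 20nM. Values are scaled to 57 uM furafylline as maximal inhibition.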

[3] = Stat Signaling Pathway (AID 446; active means well fitted curve in either direction with a large enough effect, not every such curve was filed as active;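 further: ME-180 cervical cancer cells given 40 pM IL-6 alongside compound; SIE-controlled beta-lactamase reporter measured as 460/530 nm FRET emission ratio; on the % scale 0 is the no-effect control and ±100 the full control effect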)
Summary of the method: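 Overnight-plated ME-180 cells bearing a STAT Inducible Element beta-lactamase reporter; 5 h co-exposure to compound and 40 pM IL-6; values normalized to 300 pM IL-6 and 125 nM JAK inhibitor controls.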

[4] = biological target: Glucocorticoid receptor (Homo sapiens) (UniProt P04150); assay: GR-GFP Redistribution (AID 450;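 active means compounds whose dose series gives a full or clear partial fitted curve of increased nuclear translocation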; further: potency means the concentration at half of the fitted maximal effect); conditions: U2OS GR-GFP nuclear translocation, laser cytometry, 2 h
Glucocorticoid receptor (Homo sapiens), sequence (P04150 whole entry, looked up, the tested form may be a part): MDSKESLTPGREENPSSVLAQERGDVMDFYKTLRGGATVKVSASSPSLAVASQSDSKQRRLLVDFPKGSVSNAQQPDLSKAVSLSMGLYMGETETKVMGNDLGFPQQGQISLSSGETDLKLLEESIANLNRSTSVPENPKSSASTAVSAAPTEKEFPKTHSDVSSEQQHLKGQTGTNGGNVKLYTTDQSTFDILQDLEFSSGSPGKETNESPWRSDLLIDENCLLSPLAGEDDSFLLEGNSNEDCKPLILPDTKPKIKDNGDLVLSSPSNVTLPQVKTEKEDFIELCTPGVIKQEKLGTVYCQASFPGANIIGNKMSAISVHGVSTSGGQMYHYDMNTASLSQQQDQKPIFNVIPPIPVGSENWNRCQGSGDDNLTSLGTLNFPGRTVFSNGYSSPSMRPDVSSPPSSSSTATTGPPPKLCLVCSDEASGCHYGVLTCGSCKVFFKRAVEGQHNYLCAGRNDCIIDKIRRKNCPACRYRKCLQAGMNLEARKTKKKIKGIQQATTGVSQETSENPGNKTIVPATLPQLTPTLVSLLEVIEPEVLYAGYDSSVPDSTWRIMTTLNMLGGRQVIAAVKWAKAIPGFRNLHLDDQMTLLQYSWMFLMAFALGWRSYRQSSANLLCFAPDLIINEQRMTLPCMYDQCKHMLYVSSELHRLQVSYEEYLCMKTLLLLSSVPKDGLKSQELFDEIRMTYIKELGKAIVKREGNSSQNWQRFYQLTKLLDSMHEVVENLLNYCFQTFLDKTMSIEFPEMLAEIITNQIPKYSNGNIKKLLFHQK

[5] = biological target: Glucocorticoid receptor (Homo sapiens) (UniProt P04150); assay: GR-EFC Redistribution (AID 451; calls by dose curve; further: potency means the concentration at half of the fitted maximal effect); conditions: CHO-K1 GR-EFC translocation, beta-gal luminescence, 2 h
Summary of the method: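 CHO-K1 cells stably expressing nuclear-localized β-gal enzyme acceptor and GR fused C-terminally to the enzyme donor fragment; ligand-driven nuclear translocation restores β-gal by complementation. Compounds titrated up to 46 uM final, 2 h at 37 °C; luminescence read.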

[6] = biological target: 3',5'-cyclic-AMP phosphodiesterase 4B (Homo sapiens) (UniProt Q07343); assay: qHTS Assay for Inhibitors of PDE-IV (AID 607; active means well fitted activation curve with a large enough effect in the main read-out, with a control signal flat, not every such curve was filed as active; further: % of control where 0% means no effect)
3',5'-cyclic-AMP phosphodiesterase 4B (Homo sapiens), sequence (Q07343 whole entry, looked up): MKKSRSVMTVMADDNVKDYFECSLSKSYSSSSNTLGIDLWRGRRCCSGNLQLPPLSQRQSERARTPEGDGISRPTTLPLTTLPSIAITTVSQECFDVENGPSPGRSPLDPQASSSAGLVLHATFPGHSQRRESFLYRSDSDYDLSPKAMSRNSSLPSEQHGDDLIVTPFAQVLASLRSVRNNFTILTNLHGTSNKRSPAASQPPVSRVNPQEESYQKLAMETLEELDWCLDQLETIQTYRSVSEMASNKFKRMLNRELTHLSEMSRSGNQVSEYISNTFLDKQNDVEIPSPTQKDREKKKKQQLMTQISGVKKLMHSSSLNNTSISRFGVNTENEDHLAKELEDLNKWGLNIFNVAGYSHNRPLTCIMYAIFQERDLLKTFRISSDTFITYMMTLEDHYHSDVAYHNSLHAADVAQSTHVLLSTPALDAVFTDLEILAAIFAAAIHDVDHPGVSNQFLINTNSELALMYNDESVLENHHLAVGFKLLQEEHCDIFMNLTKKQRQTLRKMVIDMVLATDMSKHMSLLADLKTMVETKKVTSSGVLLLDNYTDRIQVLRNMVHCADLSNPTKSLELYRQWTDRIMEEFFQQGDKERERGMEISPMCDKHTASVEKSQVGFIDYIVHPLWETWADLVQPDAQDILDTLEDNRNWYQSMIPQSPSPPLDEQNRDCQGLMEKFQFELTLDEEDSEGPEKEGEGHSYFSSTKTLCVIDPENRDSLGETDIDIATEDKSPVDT
Summary of the method: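 Live HEK293 cells with a modified cyclic nucleotide-gated (CNG) channel report intracellular cAMP via membrane-potential dye fluorescence (ex 535/em 590 nm). Endogenous PDE-IV was targeted. Compounds were tested at up to 22.9 uM final; RO 20-1724 100 uM served as control.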

[7] = qHTS Assay for Lipid Storage Modulators (AID 1519; calls by dose curve; on activity change, negative = inhibition: on the % scale 0 is the no-effect control and ±100 the full control effect); conditions: Drosophila S3 cells, BODIPY lipid droplet/cell ratio, laser cytometry, cells loaded with oleic acid
Summary of the method: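 Cells seeded at 5,000 per well were treated with compounds over a concentration series and loaded with oleic acid (400 uM, as added). Lipid droplet fluorescence (488 nm excitation, 500-530 nm channel) was read by laser-scanning cytometry and normalized to 20 uM Triacsin C.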

[8] = biological target: Ubiquitin carboxyl-terminal hydrolase 1 (Homo sapiens) (UniProt O94782); assay: Inhibitors of USP1/UAF1: Pilot qHTS (AID 504865);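 further: rhodamine fluorescence freed from ubiquitin-rhodamine substrate followed over time; top concentration of the series differs between compounds; on the % scale 0 is the no-effect control and ±100 the full control effect; nearly all actives have a fitted effect of over 35% in size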
Ubiquitin carboxyl-terminal hydrolase 1 (Homo sapiens), sequence (O94782 whole entry, looked up): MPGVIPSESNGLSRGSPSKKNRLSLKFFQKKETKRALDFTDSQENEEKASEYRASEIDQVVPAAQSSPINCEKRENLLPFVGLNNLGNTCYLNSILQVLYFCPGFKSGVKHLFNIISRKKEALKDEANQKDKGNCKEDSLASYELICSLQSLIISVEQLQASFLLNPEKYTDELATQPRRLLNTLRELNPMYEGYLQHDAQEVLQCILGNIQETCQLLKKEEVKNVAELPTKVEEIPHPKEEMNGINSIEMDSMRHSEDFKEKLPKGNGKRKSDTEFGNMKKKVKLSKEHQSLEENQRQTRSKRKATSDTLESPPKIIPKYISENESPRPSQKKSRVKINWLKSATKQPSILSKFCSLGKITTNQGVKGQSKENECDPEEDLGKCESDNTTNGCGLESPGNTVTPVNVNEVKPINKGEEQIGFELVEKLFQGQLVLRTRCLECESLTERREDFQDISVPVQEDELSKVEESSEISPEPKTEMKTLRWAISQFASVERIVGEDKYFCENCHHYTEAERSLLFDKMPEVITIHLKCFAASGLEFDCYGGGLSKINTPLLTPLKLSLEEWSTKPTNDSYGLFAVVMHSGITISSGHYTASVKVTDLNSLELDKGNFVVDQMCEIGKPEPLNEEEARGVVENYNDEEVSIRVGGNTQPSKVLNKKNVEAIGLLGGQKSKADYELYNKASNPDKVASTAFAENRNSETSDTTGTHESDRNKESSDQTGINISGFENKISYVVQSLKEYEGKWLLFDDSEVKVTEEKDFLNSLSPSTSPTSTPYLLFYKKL
Summary of the method: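 USP1/UAF1 complex at 1 nM preincubated 15 min at room temperature with compound, then Ub-Rho substrate added at 150 nM final. Fluorescence (480/540 nm) read kinetically in 50 mM HEPES pH 7.8, 0.5 mM EDTA, 1 mM TCEP, 0.1 mg/ml BSA, 0.01% Tween-20.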

[9] = biological target: Mitogen-activated protein kinase 10 (Mus musculus) (UniProt Q61831); assay: JNK3 AlphaScreen Assay (AID 530; active means well fitted curve in either direction with a large enough effect, not every such curve was filed as active;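 further: kinase came from lysate of stimulated human HepG2 cells; signal reports phosphorylation of biotinylated GST-cJun 1-79 at Ser73 with 10 µM ATP; on the % scale 0 is the no-effect control and ±100 the full control effect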)
Summary of the method: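 Phosphorylation of biotinylated GST-cJun(1-79) at Ser73 is measured by AlphaScreen proximity luminescence. Enzyme is JNK3 in HepG2 lysates activated with interleukin-1beta and tumor necrosis factor alpha; ATP is 10 uM final.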

[10] = biological target: Luciferin 4-monooxygenase (Photinus pyralis) (UniProt P08659); assay: Biochemical firefly luciferase enzyme assay for NPC (AID 624030);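 further: purified P. pyralis luciferase at 10 nM with luciferin and ATP substrate; 0% = DMSO and -100% = full luciferase inhibition by PTC124 control; nearly all actives have a fitted effect of over 70% in size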
Luciferin 4-monooxygenase (Photinus pyralis), sequence (P08659 whole entry, looked up): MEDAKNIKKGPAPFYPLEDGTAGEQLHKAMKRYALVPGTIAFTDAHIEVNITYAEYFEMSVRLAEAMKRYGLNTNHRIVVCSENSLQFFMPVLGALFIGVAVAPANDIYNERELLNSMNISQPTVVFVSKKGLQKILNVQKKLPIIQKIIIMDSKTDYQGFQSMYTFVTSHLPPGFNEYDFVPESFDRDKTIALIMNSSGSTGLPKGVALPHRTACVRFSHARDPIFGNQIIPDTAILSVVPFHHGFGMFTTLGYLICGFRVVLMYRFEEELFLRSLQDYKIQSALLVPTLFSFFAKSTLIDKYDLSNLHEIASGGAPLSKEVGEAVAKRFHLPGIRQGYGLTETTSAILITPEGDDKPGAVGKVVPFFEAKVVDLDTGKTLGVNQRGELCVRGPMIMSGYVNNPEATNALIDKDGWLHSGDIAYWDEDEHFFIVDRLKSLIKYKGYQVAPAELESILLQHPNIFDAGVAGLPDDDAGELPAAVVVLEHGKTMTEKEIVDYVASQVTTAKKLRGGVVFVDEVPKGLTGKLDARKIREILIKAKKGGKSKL
Summary of the method: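 Counter-screen for direct inhibition of the luciferase enzyme by approved-drug library compounds, run at 10 nM enzyme in 50 mM Tris acetate (final). Luminescence was read within 5 min of enzyme-buffer addition and normalized to PTC124 versus DMSO (0%).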

[11] = qHTS profiling for inhibitors of Plasmodium falciparum proliferation (AID 504749); further: nearly all actives have a fitted effect of over 60% in size; further: potency means the concentration at half of the fitted maximal effect;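 on activity, negative = inhibition: 0% = DMSO vehicle and full inhibition = artemisinin control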; conditions: P. falciparum in erythrocytes, SYBR Green DNA, 72 h
Summary of the method: (§1)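 Quantitative HTS: compounds pinned into medium, infected erythrocytes added (0.3% parasitemia, 2.5% hematocrit), 72 h culture at 37 C under 5% CO2. Saponin/Triton lysis with SYBR Green I, overnight RT, then fluorescence read.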

[12] = system: C2A; assay: as above; conditions: P. falciparum in erythrocytes, SYBR Green DNA, 72 h; series mostly up to 12.8 µM
Summary of the method: as §1

[13] = system: CP217; assay: as above; conditions: P. falciparum in erythrocytes, SYBR Green DNA, 72 h; series mostly up to 12.8 µM
Summary of the method: as §1

[14] = system: CP238; assay: as above; conditions: P. falciparum in erythrocytes, SYBR Green DNA, 72 h; series mostly up to 12.8 µM
Summary of the method: as §1

[15] = system: CP250; assay: as above; conditions: P. falciparum in erythrocytes, SYBR Green DNA, 72 h; series mostly up to 12.8 µM
Summary of the method: as §1

[16] = system: CP256; assay: as above; conditions: P. falciparum in erythrocytes, SYBR Green DNA, 72 h; series mostly up to 12.8 µM
Summary of the method: as §1

[17] = system: FAB9; assay: as above; conditions: P. falciparum in erythrocytes, SYBR Green DNA, 72 h; series mostly up to 12.8 µM
Summary of the method: as §1

[18] = system: JCK; assay: as above; conditions: P. falciparum in erythrocytes, SYBR Green DNA, 72 h; series mostly up to 12.8 µM
Summary of the method: as §1

[19] = system: SC27B; assay: as above; conditions: P. falciparum in erythrocytes, SYBR Green DNA, 72 h; series mostly up to 12.8 µM
Summary of the method: as §1

[20] = measured here: cell count channel max response
[21] = measured here: lipid channel max response
[22] = at 28.7 µM (top of the series), parasite line A
[23] = at 28.7 µM (top of the series), parasite line B
[24] = at 12.8 µM (top of the series), parasite line A
[25] = at 12.8 µM (top of the series), parasite line B

COc1ccc(CNc2ncncc2-c2ccccc2CN(C)C)c(OC)c1
inactive: outcome [1] | outcome [3] | Potency [4] > 46 µM | Potency [5] > 46 µM | outcome [6] | activity change, negative = inhibition ([7]; at 57.5 µM (top of the series)) 6.9% | Potency [8]
19.6%: max response [7, 21]
9.69%: max response [7, 20]
active: Potency [2] 15.8 µM

O=C(c1cc(C(F)(F)F)cc(C(F)(F)F)c1)N1CCC[C@@]2(CCN(c3ccccn3)C2)C1
-16.6%: max response [7, 21]
active: Potency [2] 25.1 µM
inactive: outcome [1] | outcome [3] | Potency [5] > 46 µM | Potency [9] | activity change, negative = inhibition ([7]; at 57.5 µM (top of the series)) -14.3%
-3.88%: max response [7, 20]

C[C@H]1CC[C@@H]2[C@@H](C)[C@H]3[C@H](C[C@H]4[C@@H]5CC=C6C[C@@H](O[C@]7(O[C@H]8O[C@@H](C)[C@@H](O)[C@@H](O)[C@@H]8O)C[C@@H](O[C@@H]8O[C@H](CO)[C@@H](O)[C@H](O)[C@@H]8O)[C@@H](O)[C@H](CO)O7)CC[C@]6(C)[C@H]5CC[C@@]34C)N2C1
-8.96%: max response [7, 20]
inactive: outcome [1] | Potency [2] | outcome [3] | Potency [4] > 20.6 µM | Potency [5] > 20.6 µM | Potency [9] | outcome [6] | activity change, negative = inhibition ([7]; at 25.7 µM (top of the series)) -0.703% | Potency [8]
-10.1%: max response [7, 21]

C[C@@H]1C[C@H](OC(=O)[C@@H](O)c2ccccc2)CC(C)(C)N1C
-7.41%: max response [7, 21]
inactive: outcome [1] | Potency [2] | outcome [3] | Potency [4] > 20.6 µM | Potency [5] > 20.6 µM | Potency [9] | outcome [6] | activity change, negative = inhibition ([7]; at 25.7 µM (top of the series)) -2.91% | Potency [10]
-2.86%: max response [7, 20]

CN(C/C=C\c1ccccc1)Cc1cccc2ccccc12
-23.6%: max response [7, 21]
active: Potency [2] 2 µM
inactive: outcome [1] | outcome [3] | Potency [4] > 20.6 µM | Potency [5] > 20.6 µM | Potency [9] | activity change, negative = inhibition ([7]; at 25.7 µM (top of the series)) -0.644% | Potency [8] | Potency [10] | activity, negative = inhibition [11, 22] 18.6% | activity, negative = inhibition [11, 23] 9.39% | Potency [12] | Potency [13] | Potency [14] | Potency [15] | Potency [16] | Potency [17] | Potency [18] | Potency [19]
-24.2%: max response [7, 20]

COC(=O)Nc1nc2ccc(SC(C)C)cc2[nH]1
-2.31%: max response [7, 20]
active: Potency [2] 0.501 µM
-4.22%: max response [7, 21]
inactive: outcome [1] | outcome [3] | Potency [4] > 20.6 µM | Potency [5] > 20.6 µM | Potency [9] | outcome [6] | activity change, negative = inhibition ([7]; at 25.7 µM (top of the series)) -1.67% | Potency [8]

O=C(/C=C\C=C/c1ccc2c(c1)OCO2)N1CCCCC1
-1.9%: max response [7, 20]
active: Potency [2] 3.16 µM
1.28%: max response [7, 21]
inactive: outcome [1] | outcome [3] | Potency [9] | activity change, negative = inhibition ([7]; at 25.7 µM (top of the series)) 2%

CN1CCN([C@@H](c2ccccc2)c2ccc(Cl)cc2)CC1
active: Potency [16] 3.55 µM
inactive: outcome [1] | Potency [2] | outcome [3] | Potency [4] > 20.6 µM | Potency [5] > 20.6 µM | Potency [9] | outcome [6] | activity change, negative = inhibition ([7]; at 25.7 µM (top of the series)) -3.4% | Potency [8] | Potency [10] | activity, negative = inhibition [11, 24] 1.67% | activity, negative = inhibition [11, 25] -12.4% | Potency [12] | Potency [13] | Potency [14] | Potency [15] | Potency [17] | Potency [18] | Potency [19]
-16%: max response [7, 20]
-18.7%: max response [7, 21]

COc1cc2nc(N3CCN(C(=O)[C@@H]4COc5ccccc5O4)CC3)nc(N)c2cc1OC
-1.61%: max response [7, 21]
inactive: outcome [1] | Potency [2] | outcome [3] | Potency [9] | outcome [6] | activity change, negative = inhibition ([7]; at 25.7 µM (top of the series)) -1.08% | Potency [10] | activity, negative = inhibition [11, 23] -13.1% | Potency [12] | Potency [13] | Potency [14] | Potency [15] | Potency [16] | Potency [17] | Potency [18] | Potency [19]
-1.2%: max response [7, 20]

Clc1cnccn1
inactive: outcome [1] | Potency [2] | outcome [3] | Potency [4] > 20.6 µM | Potency [5] > 20.6 µM | outcome [6] | activity change, negative = inhibition ([7]; at 25.7 µM (top of the series)) 2.5% | Potency [8]
8.49%: max response [7, 20]
10.5%: max response [7, 21]

Clc1ccc([C@H](Cn2ccnc2)OCc2csc3c(Cl)cccc23)c(Cl)c1
-11.7%: max response [7, 21]
active: Potency [2] 6.31 µM | Potency ([11]; parasite line B) 3.55 µM | Potency [19] 4.47 µM
-11.9%: max response [7, 20]
inactive: outcome [1] | outcome [3] | Potency [4] > 20.6 µM | Potency [5] > 20.6 µM | Potency [9] | activity change, negative = inhibition ([7]; at 25.7 µM (top of the series)) 0.1% | Potency [8] | Potency [10]

CC(C)NC[C@H]1CCc2cc(CO)c([N+](=O)[O-])cc2N1
-10%: max response [7, 20]
-14.1%: max response [7, 21]
inactive: outcome [1] | outcome [3] | Potency [4] > 20.6 µM | Potency [5] > 20.6 µM | Potency [9] | outcome [6] | activity change, negative = inhibition ([7]; at 25.7 µM (top of the series)) -3.1% | Potency [8] | Potency [10] | activity, negative = inhibition [11, 24] 7.96% | activity, negative = inhibition [11, 25] 12.7% | Potency [12] | Potency [13] | Potency [14] | Potency [15] | Potency [16] | Potency [17] | Potency [18] | Potency [19]
active: Potency [2] 10 µM

CN(C)CCOC(=O)[C@@H](c1ccccc1)C1(O)CCCC1
2.88%: max response [7, 20]
inactive: outcome [1] | Potency [2] | outcome [3] | Potency [4] > 20.6 µM | Potency [5] > 20.6 µM | Potency [9] | outcome [6] | activity change, negative = inhibition ([7]; at 25.7 µM (top of the series)) -1.19% | Potency [8] | Potency [10] | activity, negative = inhibition [11, 22] 22.6% | activity, negative = inhibition [11, 23] 8.77% | Potency [12] | Potency [13] | Potency [14] | Potency [15] | Potency [16] | Potency [17] | Potency [18] | Potency [19]
1.92%: max response [7, 21]
